PubChem BioAssay AID1159580 (chemical genetic matrix, 2015)
About 2,000 (36%) of roughly 5,500 compounds were called active. Inconclusive results (about 18%) are left out. No stated cut-off is given here; in the data, active means normalized growth mostly below about 0.91 (no sharp cut-off); inconclusive means no clear call, values can overlap the other calls; inactive means mostly above about 0.92. This is one part of the list.

Experiment: chemical genetic growth profiling, strain panel (AID 1159580);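 further: tested at 20 µM; growth read once vehicle control cultures reached saturation at 30 °C; 1 = growth at the plate median or of vehicle wells; lower values mean less growth of the strain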
Details: growth OD
[1] = S. cerevisiae deletion strains, locus YAL013W, strain DEP1, active compounds read low
[2] = S. cerevisiae deletion strains, locus YBR229C, strain ROT2, active compounds read low
[3] = S. cerevisiae deletion strains, locus YDL101C, strain DUN1, active compounds read low
[4] = S. cerevisiae deletion strains, locus YDR150W, strain NUM1, active compounds read low
[5] = S. cerevisiae deletion strains, locus YEL061C, strain CIN8, active compounds read low
[6] = S. cerevisiae deletion strains, locus YGR078C, strain PAC10, active compounds read low
[7] = S. cerevisiae deletion strains, locus YHR030C, strain SLT2, active compounds read low
[8] = S. cerevisiae deletion strains, locus YHR087W, strain rtc3, active compounds read low
[9] = S. cerevisiae deletion strains, locus YJL187C, strain SWE1, active compounds read low
[10] = S. cerevisiae deletion strains, locus YJR043C, strain POL32, active compounds read low
[11] = S. cerevisiae deletion strains, locus YJR075W, strain HOC1, active compounds read low
[12] = S. cerevisiae deletion strains, locus YLR039C, strain RIC1, active compounds read low
[13] = S. cerevisiae deletion strains, locus YLR058C, strain SHM2 (second series), active compounds read low
[14] = S. cerevisiae deletion strains, locus YLR085C, strain ARP6, active compounds read low
[15] = S. cerevisiae deletion strains, locus YLR262C, strain YPT6, active compounds read low
[16] = S. cerevisiae deletion strains, locus YML094W, strain GIM5, active compounds read low
[17] = S. cerevisiae deletion strains, locus YMR219W, strain ESC1, active compounds read low
[18] = S. cerevisiae deletion strains, locus YMR263W, strain SAP30, active compounds read low
[19] = S. cerevisiae deletion strains, locus YMR307W, strain GAS1, active compounds read low
[20] = S. cerevisiae deletion strains, locus YNL153C, strain GIM3, active compounds read low
[21] = S. cerevisiae deletion strains, locus YNL298W, strain CLA4 (second series), active compounds read low
[22] = S. cerevisiae deletion strains, locus YNL322C, strain KRE1, active compounds read low
[23] = S. cerevisiae deletion strains, locus YNR030W, strain Alg12, active compounds read low
[24] = S. cerevisiae deletion strains, locus YOL006C, strain TOP1, active compounds read low
[25] = S. cerevisiae deletion strains, locus YPL055C, strain LGE1, active compounds read low
[26] = S. cerevisiae deletion strains, locus YPL241C, strain CIN2, active compounds read low
[27] = S. cerevisiae deletion strains, locus YPR135W, strain CTF4, active compounds read low
[28] = S. cerevisiae strains, strain wild type, active compounds read low

Measured: normalized growth

COC(=O)c1cc([N+](=O)[O-])ccc1N1CCOCC1
inactive: [1] 1.01 | [2] 1 | [3] 1.01 | [4] 0.98 | [5] 1.01 | [6] 1.01 | [7] 1.09 | [8] 1.02 | [9] 1 | [10] 0.991 | [11] 0.988 | S. cerevisiae deletion strains, locus YKL190W, strain CNB1, active compounds read low 1.01 | [12] 1.02 | [13] 1 | [14] 1.06 | [15] 1.01 | [16] 1.03 | [17] 1 | [18] 1 | [19] 1.06 | [20] 0.995 | [21] 1.05 | [22] 0.993 | [23] 1.03 | [24] 1.06 | [25] 1.02 | [26] 1.06 | [27] 1.04 | [28] 1.01

COc1cc([N+](=O)[O-])ccc1N1CCCC1
active: [1] 0.898 | [3] 0.882 | [6] 0.882 | [7] 0.302 | [9] 0.902 | [12] 0.554 | [13] 0.929 | [14] 0.605 | [15] 0.661 | [16] 0.865 | [17] 0.934 | [19] 0.445 | [20] 0.913 | [21] 0.775 | [22] 0.916 | [23] 0.862 | [24] 0.522 | [26] 0.858 | [27] 0.512 | [28] 0.867
inactive: [2] 0.941 | [4] 0.898 | [5] 0.912 | [8] 0.979 | [10] 0.951 | [11] 0.933 | [18] 0.928 | S. cerevisiae deletion strains, locus YNL128W, strain TEP1, active compounds read low 0.931 | [25] 0.946
